# Article PMC7862700, “An all-to-all approach to the identification of sequence-specific readers for epigenetic DNA modifications on cytosine”
# How the values were obtained:
# Test in all cases: DAPPL (digital affinity profiling via proximity ligation, sequencing); 10 mM Tris-HCl pH 7.5, 50 mM NaCl, 1 mM DTT, 4% glycerol, room temperature, 30 min; GST-TFs on glutathione beads, 16-mer random dsDNA library, 0.1% formaldehyde crosslink after washing; high values mean tight binding
# [1] = target: T1, FLI1 (Homo sapiens, UniProt Q01543 1-452); conditions: protein: recombinant; tags: N-terminal GST; dsDNA, one strand shown
# T1 sequence: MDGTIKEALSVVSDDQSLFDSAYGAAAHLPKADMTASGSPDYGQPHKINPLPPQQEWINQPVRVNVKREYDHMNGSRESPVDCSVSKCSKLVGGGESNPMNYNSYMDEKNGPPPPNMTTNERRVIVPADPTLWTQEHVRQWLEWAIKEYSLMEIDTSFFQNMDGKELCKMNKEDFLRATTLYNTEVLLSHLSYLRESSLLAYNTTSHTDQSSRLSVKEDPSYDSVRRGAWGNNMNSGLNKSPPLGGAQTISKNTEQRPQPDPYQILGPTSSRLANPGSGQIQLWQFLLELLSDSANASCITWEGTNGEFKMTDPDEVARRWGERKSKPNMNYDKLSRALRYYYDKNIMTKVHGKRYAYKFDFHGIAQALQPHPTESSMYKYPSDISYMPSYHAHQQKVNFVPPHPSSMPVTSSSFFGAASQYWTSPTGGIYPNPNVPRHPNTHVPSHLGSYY
# How it was run: (§1)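 Binding signal is defined as a hexamer's read frequency for one factor over its frequency for the tag-only sample. To obtain reads, GST-fused human transcription factors were expressed in yeast, captured on glutathione beads, barcoded with DNA and pooled with that sample. Pools met 200 nmole of a 16-mer random double-stranded DNA library in Tris/NaCl/DTT/glycerol buffer for 30 min at room temperature before washing, 0.1% formaldehyde crosslinking, proximity ligation (BsaI/T4 ligase, 1 h, 37 °C), PCR and Illumina NextSeq500 sequencing.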
# [2] = target: T2, ELK1 (Homo sapiens, UniProt P19419 1-428); conditions: protein: recombinant; tags: N-terminal GST; dsDNA, one strand shown
# T2 sequence: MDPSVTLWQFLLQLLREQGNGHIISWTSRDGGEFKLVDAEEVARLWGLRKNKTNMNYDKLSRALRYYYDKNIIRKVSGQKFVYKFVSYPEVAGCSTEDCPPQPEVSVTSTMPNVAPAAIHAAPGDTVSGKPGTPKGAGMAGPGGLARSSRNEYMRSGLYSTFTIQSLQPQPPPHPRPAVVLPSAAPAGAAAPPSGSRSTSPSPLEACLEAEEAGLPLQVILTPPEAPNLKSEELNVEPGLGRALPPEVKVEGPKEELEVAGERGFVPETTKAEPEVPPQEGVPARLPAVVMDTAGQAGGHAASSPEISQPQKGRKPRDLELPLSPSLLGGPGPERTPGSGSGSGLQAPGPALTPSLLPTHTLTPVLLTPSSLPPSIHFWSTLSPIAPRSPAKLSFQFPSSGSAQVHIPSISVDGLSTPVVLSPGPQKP
# How it was run: as §1
# [3] = target: T3, GABPA (Homo sapiens, UniProt Q06546 1-454); conditions: protein: recombinant; tags: N-terminal GST; dsDNA, one strand shown
# T3 sequence: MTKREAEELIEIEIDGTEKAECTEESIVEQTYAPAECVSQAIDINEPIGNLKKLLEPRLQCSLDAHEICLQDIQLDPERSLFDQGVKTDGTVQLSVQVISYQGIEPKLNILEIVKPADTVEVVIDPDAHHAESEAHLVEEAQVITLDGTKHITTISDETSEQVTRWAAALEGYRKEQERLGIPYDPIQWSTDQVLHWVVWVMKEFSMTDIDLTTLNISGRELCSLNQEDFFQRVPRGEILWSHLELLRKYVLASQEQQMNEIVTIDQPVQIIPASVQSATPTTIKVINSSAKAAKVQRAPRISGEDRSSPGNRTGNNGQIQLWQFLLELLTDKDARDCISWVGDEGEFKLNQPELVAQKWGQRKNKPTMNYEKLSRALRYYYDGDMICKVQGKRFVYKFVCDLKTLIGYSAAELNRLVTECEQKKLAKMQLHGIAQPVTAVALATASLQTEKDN
# How it was run: as §1
# [4] = target: ELF1 (Homo sapiens, UniProt P32519 1-619); conditions: protein: recombinant; tags: N-terminal GST; dsDNA, one strand shown
# Sequence of ELF1 (P32519 whole entry): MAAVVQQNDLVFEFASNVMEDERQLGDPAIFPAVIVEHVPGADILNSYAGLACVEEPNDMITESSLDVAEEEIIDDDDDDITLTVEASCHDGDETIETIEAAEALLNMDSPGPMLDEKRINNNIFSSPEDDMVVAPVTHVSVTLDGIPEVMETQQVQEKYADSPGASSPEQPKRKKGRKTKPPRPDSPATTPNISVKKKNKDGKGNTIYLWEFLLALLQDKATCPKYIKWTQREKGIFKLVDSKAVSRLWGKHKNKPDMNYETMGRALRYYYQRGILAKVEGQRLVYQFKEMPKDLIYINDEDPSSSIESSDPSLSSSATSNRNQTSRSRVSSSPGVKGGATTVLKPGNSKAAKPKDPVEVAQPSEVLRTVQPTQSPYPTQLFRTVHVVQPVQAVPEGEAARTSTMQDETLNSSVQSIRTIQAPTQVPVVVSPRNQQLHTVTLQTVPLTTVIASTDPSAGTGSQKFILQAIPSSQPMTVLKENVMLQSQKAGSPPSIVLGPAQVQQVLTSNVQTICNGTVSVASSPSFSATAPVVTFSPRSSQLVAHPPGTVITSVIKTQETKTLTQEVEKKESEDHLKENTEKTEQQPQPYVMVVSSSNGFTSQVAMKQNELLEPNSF
# How it was run: as §1
# [5] = target: T4, EHF (Homo sapiens, UniProt Q9NZC4 1-300); conditions: protein: recombinant; tags: N-terminal GST; dsDNA, one strand shown
# T4 sequence: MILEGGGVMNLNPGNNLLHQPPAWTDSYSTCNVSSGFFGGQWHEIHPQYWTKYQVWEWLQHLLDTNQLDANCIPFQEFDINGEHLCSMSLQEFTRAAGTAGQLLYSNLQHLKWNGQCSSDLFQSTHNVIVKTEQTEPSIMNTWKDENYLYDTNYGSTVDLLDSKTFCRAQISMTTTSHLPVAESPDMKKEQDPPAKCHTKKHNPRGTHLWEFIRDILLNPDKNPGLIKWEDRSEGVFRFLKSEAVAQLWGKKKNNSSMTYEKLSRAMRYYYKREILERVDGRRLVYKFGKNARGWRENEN
# How it was run: as §1
# [6] = target: SPI1 (Homo sapiens, UniProt P17947 1-270); conditions: protein: recombinant; tags: N-terminal GST; dsDNA, one strand shown
# How it was run: as §1
# [7] = target: SPIB (Homo sapiens, UniProt Q01892 1-262); conditions: protein: recombinant; tags: N-terminal GST; dsDNA, one strand shown
# Sequence of SPIB (Q01892 whole entry): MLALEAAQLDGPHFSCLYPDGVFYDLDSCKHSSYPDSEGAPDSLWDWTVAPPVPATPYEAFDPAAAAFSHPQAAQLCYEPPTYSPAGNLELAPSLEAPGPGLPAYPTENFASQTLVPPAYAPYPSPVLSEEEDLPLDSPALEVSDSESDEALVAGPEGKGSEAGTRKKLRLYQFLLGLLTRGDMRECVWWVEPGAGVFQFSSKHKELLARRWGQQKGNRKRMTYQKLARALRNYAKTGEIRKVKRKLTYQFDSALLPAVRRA
# How it was run: as §1
# [8] = target: T5, ELK3 (Homo sapiens, UniProt P41970 1-407); conditions: protein: recombinant; tags: N-terminal GST; dsDNA, one strand shown
# T5 sequence: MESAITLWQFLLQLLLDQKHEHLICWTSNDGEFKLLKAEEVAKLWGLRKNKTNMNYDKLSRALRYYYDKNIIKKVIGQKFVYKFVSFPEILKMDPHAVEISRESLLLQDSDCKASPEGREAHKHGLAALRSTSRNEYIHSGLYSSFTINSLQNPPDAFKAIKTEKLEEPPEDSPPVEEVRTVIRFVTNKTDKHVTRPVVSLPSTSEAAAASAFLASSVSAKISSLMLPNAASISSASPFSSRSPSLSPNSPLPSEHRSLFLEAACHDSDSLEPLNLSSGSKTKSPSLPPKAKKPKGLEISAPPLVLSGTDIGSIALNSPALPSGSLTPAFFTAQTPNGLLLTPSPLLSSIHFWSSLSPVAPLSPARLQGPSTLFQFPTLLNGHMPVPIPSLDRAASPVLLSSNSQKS
# How it was run: as §1
# [9] = target: ETV5 (Homo sapiens, UniProt P41161 1-510); conditions: protein: recombinant; tags: N-terminal GST; dsDNA, one strand shown
# Sequence of ETV5 (P41161 whole entry): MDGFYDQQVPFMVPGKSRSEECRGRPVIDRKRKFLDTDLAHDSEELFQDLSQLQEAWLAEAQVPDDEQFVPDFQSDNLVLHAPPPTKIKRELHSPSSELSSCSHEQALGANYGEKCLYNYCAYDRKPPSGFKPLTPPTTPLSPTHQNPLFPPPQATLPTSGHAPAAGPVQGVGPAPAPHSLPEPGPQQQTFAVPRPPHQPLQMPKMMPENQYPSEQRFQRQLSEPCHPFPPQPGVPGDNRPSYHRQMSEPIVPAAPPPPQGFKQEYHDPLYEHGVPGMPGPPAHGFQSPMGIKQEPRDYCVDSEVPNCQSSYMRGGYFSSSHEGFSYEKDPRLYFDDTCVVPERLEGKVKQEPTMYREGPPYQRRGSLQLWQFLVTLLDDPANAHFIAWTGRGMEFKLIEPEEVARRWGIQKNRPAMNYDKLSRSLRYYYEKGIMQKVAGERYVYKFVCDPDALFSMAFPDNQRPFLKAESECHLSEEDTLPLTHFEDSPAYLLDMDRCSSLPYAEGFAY
# How it was run: as §1
# [10] = target: HSF1 (Homo sapiens, UniProt Q00613 1-529); conditions: protein: recombinant; tags: N-terminal GST; chain copies: 3; dsDNA, one strand shown
# Sequence of HSF1 (Q00613 whole entry): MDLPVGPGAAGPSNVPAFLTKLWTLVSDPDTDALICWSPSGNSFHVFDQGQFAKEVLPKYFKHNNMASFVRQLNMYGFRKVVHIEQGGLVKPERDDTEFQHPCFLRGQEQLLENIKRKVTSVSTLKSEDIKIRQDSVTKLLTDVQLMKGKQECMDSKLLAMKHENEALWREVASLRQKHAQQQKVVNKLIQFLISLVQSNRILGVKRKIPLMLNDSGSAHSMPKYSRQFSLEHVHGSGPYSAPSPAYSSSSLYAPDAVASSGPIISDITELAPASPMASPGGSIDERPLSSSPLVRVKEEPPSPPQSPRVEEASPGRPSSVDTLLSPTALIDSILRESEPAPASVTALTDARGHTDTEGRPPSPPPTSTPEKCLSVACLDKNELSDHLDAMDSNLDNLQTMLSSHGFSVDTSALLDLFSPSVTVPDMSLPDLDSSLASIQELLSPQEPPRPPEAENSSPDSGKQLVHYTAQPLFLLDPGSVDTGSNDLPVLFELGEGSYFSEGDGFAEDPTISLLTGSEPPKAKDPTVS
# How it was run: as §1
# [11] = target: T6, SPIC (Homo sapiens, UniProt Q8N5J4 1-248); conditions: protein: recombinant; tags: N-terminal GST; dsDNA, one strand shown
# T6 sequence: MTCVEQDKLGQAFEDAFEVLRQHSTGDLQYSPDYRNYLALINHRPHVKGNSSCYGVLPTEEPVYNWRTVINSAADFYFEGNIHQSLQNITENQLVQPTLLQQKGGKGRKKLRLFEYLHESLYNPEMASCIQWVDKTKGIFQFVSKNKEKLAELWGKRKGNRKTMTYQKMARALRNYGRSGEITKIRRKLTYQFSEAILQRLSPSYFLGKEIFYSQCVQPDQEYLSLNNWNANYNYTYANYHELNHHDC
# How it was run: as §1
# [12] = target: ELF4 (Homo sapiens, UniProt Q99607 1-663); conditions: protein: recombinant; tags: N-terminal GST; dsDNA, one strand shown
# Sequence of ELF4 (Q99607 whole entry): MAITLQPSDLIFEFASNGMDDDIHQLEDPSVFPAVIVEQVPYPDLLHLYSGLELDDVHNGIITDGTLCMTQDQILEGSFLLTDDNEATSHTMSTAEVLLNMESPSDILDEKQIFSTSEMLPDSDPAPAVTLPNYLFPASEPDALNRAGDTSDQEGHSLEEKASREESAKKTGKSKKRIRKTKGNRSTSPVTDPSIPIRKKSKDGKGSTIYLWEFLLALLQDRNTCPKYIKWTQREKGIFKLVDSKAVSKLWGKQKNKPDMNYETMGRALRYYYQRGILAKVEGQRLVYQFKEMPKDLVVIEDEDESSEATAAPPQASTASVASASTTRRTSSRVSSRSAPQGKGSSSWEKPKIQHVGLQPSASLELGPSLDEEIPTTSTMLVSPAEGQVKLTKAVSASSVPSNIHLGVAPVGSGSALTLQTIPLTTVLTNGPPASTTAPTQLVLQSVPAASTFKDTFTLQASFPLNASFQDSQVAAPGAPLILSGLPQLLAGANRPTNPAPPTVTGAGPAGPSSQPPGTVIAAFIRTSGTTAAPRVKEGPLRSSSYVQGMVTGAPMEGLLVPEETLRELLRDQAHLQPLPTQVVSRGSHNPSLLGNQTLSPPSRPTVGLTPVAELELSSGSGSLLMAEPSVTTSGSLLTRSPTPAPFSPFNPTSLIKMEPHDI
# How it was run: as §1
# [13] = target: T7, ELK4 (Homo sapiens, UniProt P28324-2 1-405); conditions: protein: recombinant; tags: N-terminal GST; dsDNA, one strand shown
# T7 sequence: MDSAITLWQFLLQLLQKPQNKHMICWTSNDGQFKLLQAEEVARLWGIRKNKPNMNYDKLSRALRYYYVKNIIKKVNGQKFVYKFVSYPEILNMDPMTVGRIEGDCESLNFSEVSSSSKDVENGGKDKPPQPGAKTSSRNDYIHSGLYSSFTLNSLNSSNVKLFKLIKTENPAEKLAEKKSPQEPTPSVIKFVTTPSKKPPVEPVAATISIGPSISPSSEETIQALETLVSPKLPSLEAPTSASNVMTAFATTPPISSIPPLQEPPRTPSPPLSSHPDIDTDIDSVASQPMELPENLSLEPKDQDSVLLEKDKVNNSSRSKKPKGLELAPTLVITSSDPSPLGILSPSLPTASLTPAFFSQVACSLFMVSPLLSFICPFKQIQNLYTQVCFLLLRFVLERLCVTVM
# How it was run: as §1
# [14] = target: T8, ETV2 (Homo sapiens, UniProt O00321 1-342); conditions: protein: recombinant; tags: N-terminal GST; dsDNA, one strand shown
# T8 sequence: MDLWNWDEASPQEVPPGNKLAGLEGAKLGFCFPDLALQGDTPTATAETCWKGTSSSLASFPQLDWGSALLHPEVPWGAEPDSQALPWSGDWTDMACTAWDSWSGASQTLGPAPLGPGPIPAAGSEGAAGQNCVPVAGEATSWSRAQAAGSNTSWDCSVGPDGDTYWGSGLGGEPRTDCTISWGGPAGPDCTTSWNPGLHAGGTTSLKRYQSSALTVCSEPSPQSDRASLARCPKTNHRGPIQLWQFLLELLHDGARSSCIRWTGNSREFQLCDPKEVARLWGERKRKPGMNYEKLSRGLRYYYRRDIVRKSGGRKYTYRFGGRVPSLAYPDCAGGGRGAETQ
# How it was run: as §1
# [15] = target: T9, ELF3 (Homo sapiens, UniProt P78545 1-371); conditions: protein: recombinant; tags: N-terminal GST; dsDNA, one strand shown
# T9 sequence: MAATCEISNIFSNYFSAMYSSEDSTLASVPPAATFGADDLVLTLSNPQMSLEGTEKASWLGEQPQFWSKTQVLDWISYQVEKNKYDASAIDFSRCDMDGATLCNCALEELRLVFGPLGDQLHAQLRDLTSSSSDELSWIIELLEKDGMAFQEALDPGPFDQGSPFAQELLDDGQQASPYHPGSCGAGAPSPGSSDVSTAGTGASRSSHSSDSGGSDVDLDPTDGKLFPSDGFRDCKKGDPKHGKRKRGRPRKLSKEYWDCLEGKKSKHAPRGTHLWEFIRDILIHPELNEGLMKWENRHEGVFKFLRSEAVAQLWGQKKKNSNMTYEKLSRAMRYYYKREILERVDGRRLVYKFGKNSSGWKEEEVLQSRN
# How it was run: as §1
sequence,measurement,setting,value
AAAGGT,binding signal,[1],"1.1 fold enrichment (6-mer frequency, TF over GST control)"
same,binding signal,[2],"1.06 fold enrichment (6-mer frequency, TF over GST control)"
same,binding signal,[3],"1.1 fold enrichment (6-mer frequency, TF over GST control)"
same,binding signal,[4],"1.07 fold enrichment (6-mer frequency, TF over GST control)"
same,binding signal,[5],"1.06 fold enrichment (6-mer frequency, TF over GST control)"
same,binding signal,[6],"1.01 fold enrichment (6-mer frequency, TF over GST control)"
same,binding signal,[7],"1.02 fold enrichment (6-mer frequency, TF over GST control)"
same,binding signal,[8],"1.05 fold enrichment (6-mer frequency, TF over GST control)"
same,binding signal,[9],"1.05 fold enrichment (6-mer frequency, TF over GST control)"
same,binding signal,[10],"1.02 fold enrichment (6-mer frequency, TF over GST control)"
same,binding signal,[11],"1.09 fold enrichment (6-mer frequency, TF over GST control)"
same,binding signal,[12],"1.02 fold enrichment (6-mer frequency, TF over GST control)"
same,binding signal,[13],"1.05 fold enrichment (6-mer frequency, TF over GST control)"
same,binding signal,[14],"1.06 fold enrichment (6-mer frequency, TF over GST control)"
same,binding signal,[15],"1.17 fold enrichment (6-mer frequency, TF over GST control)"
